Whole data set: some 59,000 sequences, median the read-out near -0.00055, cut for the lowest 2% near -2. The entries come from a sample that favours the lowest values as a whole.

A short description of the test: Identification of proteins required for the processing of the EWS-FLI1 nascent transcript.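 Note: robust z of luciferase light less the median z of siRNAs with the same seed.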 The conditions noted are these: TC32 Ewing sarcoma NR0B1-luc vs CMV-luc (EWS-FLI1 target promoter against control promoter), 48 h; screened at 20 nM (by protocol). The method in brief: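 Readout: OneGlo luminescence, 48 h post-transfection, TC32-NR0B1-luc vs TC32-CMV-luc in parallel. siRNA 20 nM final, RNAiMax lipid, 600 cells/well; z-score-MAD transformed, then seed-adjusted.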
For AAAGUAUCGGUAUUUGUCU against NDUFB9, the seed-corrected z-score was 0.025.
In the case of UGACUUUACCUCAAAGUUG against PRPF19 it was -0.0138.
In the case of UGGUUGUUUAAGUCGACUG against USP33 it was -2.43.
Then UGCUGUAUAAUAUCCUUGC against GALNT3, with 0.503; and UUAGUCUCAGCAUCGGCUC against KIAA1210, with -0.103; and UUCCUUUCCACUGCCGUGU against CHRAC1, with 0.0577.
Regarding UUCUUUAUUCCUUGAGCUG against OR10A4, the seed-corrected z-score is -3.24.
Turning to AAGGUAGGCAAAAUUAUCC against GALNT16, the seed-corrected z-score is 1.35.
Then UAGGCAUCGAUGUGGAAGC against TELO2, with 2.04; and UUCCAGUUAAACUGUAGCC against LOC643770, with -2.78; and AAUUUGACCUCAUCCAUUU against FAM47C, with -0.798.
Sequence UUUCGGUACUCGGUUAACC against EIF3FP3 returned a seed-corrected z-score of 0.962.
Then UCAUUUUCCUCAUAGGUGC against LAMB2, with -0.564.
Then UUGGAGGACAGGUCCAAGU against TSKU, with 0.336; and UUACUGGAGACCAAUCUUC against FDFT1, with -1.01.
In the case of UCCUUGUCGAAAGAAGUGC against RMND5A it was -3.27; in that of AUAGAGCCCAUUAUGCUUU against PSG11, -1.42.
In turn, UGAUGUUUCGCAGGCACCG against CRHR1 yielded a seed-corrected z-score of 0.0226.
Take UAGUGUACAAGGGUCAGGC against TSPAN17: the seed-corrected z-score is 0.12.
As to AUCCAUGUCAGCGUGAGUC against PSD2, the seed-corrected z-score is -0.273.
In the case of ACACUGACAAAUGUUAGGC against VWDE it was -2.22; in that of UUACUAGAAUCCUCAAUUG against OXR1, -0.746; in that of UAAGCGAUCCAUAUCAAAC against PROX1, 0.491.
In the case of UGAUGUCUACAAUAUCACC against RPL21 it was -2.69; in that of UUAGCAUUAAAACAGGUAG against GC, -0.347.
Then UAUUGUUCCGUCAUGCACU against PTGDS, with 0.165; and UGAACUAUUGGAAUGUCUC against SEC11C, with 0.165; and AUAGUUCCCUCGAUGAGGC against CCS, with 0.322.
UCUACUUUUCACAAUGACC against GCLM came in with a seed-corrected z-score of -0.666.
Regarding ACUUUCACAACGAUUUUCU against RPL34P34, the seed-corrected z-score is -2.47.
Then UCCAUUGAUAGAACCAUCU against HFE2, with -0.476; and AAUGGACCUAGAUUUCAGG against C16orf59, with 1.27; and UAUUCGAGCGCAGUGCUGG against C10orf67, with -0.133.
In the case of UUCCGGAACAUGAAGUGCC against DYRK1B it was -0.257; in that of UUCGCCUCUUGUGCUAUCG against CFAP221, 0.264; in that of UCACGAAGGAGUCUAUUCC against PRTN3, -3.15.
Then UUGUGCACCACGAGCAUGG against B3GNT7, with -1.07; and UGUCAAACUGGUGCUGUUG against NAGLU, with -0.208.
Take AAAUGAUUUAUAUCCCUGG against ABCC6P1: the seed-corrected z-score is -14.5.
UGAGGAGCGACAAUCUUCC against TFAP2C: the seed-corrected z-score worked out at -0.276.
Regarding UUAAUCACCUUGUCGUUGC against ALDH3A1, the seed-corrected z-score is -0.669.
Then UUCGUUAAGCAAACACUCG against ADAMTS9, with 0.367.
In the case of UGCUGUAAAGUUUUAGUCC against SLC35A5 it was -0.426; in that of UAAGAUAUUUGUCCAACAG against YWHAB, 0.25.
UAUGAUCGAACUUUUUGAG against RSG1: the seed-corrected z-score was -2.03.
In the case of UGUUUUAACUGCUGUAUCC against RP9 it was 0.734.
Then AACGAAGCAAGCAUGGUCC against LARP6, with -0.832; and UUCCUUCUUAGGUUUCUUC against LRRC59, with 0.83; and UUUCUUAACUGAGUUCCUC against BMF, with -0.0574.
Then UUCUCGUGCACUGUCAAAG against SMU1, with -3.77; and UUCUGGUAGAAGCAUUUCC against ZNF25, with -1.93; and UGUUCUCCUGCAGUUAUCC against WFDC3, with -0.0122.
As for AAGGUGGUAGGCACUUUGG against MAVS, the seed-corrected z-score was -2.67.
In the case of UCUUCUUCCAGUAUAAGGC against KITLG it was 0.53; in that of UGUCGGAUGAGGUCAUUGC against TNS4, -2.96.
In the case of UGACCGAUGACAGGUAUCU against MRGPRX3 it was -0.02; in that of UUACAUUCUGAGCCCAUCC against HTR7, -0.311.
In the case of UUUUGAUUGAGAGGAUCGU against MBD2 it was 0.911; in that of UAGCCUAUGGUACAAGUUC against ERVFRD-1, 0.353.
Take AGUCUUAUCAGCACCCUUU against MTPN: the seed-corrected z-score was -11.9.
Then UUGUGAGCCGACAGGAUGC against PYCR2, with -0.604.
In the case of UGAGUAAACAGCCUCAGUC against CMIP it was -0.223.
Then UUUGGGAUUUCCAUUGUCU against LRP2BP, with 0.259.
For the sequence UACCAGAUGUCUUUUGUGC against IL33, the seed-corrected z-score was 0.0107.
Consider UCCUUGUCGACAACGAGUG against GAPVD1, for which the seed-corrected z-score is -3.68.
Then UGGACUCCUACAUUACUGC against EFCAB13, with 0.0128; and UUAACUGCUAGUGUAUUGG against TCP1, with -1.18; and UGAAUAUCAAGUUAGAUCC against OR5AK2, with 0.308.
Then UCUGUGAACACCGGCAUGU against NCLN, with 2.18.
Then AAAGCGAGUUUUCUCAUCC against COPA, with -4.21; and UAAUCUUUAUUGUCACUAG against GRB7, with -0.659; and UACGUCAAACGGAACUUCC against LRPPRC, with -0.194.
Take UUAGAUCUUGAAAGAGUUC against ETV1: the seed-corrected z-score was -0.0727.
Then UGUAGUGACAUCUCCGCCU against MCFD2P1, with 0.515; and UUGGGCAUAUGUUUGCUGC against TACO1, with 0.306; and UCAUGAUCUGCGAAGUUGG against CCDC75P1, with -2.24.
In the case of UAUAGAGGAAAGCUAUGCC against ERCC6L it was 0.528.
Then UUACUGACGACAUCAUUCC against PRPF40A, with -0.273.
Sequence AAGUUUAUAUACACUUUUG against NDUFS6 registered a seed-corrected z-score of 0.771.
In the case of UCAAACACCAGGGUGAGGG against CDK18 it was -0.15.
In the case of UACUCGAAGAUCAUCUUGG against MYO6 it was -0.142; in that of UCAAUAUCCAGACCUGGUG against SF3A1, -2.88; in that of UGUAGUAAUGUGAUUUUCC against CTBP2, 1.22.
Then UUUCUUCACGUGGAUAGCC against GABRG2, with 0.574.
In turn, UGUCUGAUUCAUUAUGAGC against CCDC74A had a seed-corrected z-score of -0.71.
Then UUCUGUUCUACCUCGCUUC against WDR60, with -1.36.
Then UAAAGAUCAAUUCGCUUUG against GLRB, with -0.775; and AACAUAAGAGAGACAAUGC against SYVN1, with 0.102.
On to UGUCGUACCAGUCGGACCA against TAC1, for which the seed-corrected z-score was -2.02.
In the case of UUGGAGCACUGUAAAGGCC against ZFP14, the seed-corrected z-score is 0.456.
Then UAAGCUGCGUGUUUUUAUC against TRIM14, with -2.45; and UUUACGAAGUUUUUGAUAG against EML1, with -0.287; and UGUCCAAUUAGGGACCAGC against SLF2, with -0.225.
Then UCUGGACACGGCUUAUUGC against C17orf58, with 0.125; and UUUCGUUUGAGAAAUGCGC against MED23, with 0.711; and UUGACAAAAGUGAGGAUCG against LGALS14, with 0.5.
UUCGUUGCAAAUCCCAUGC against SPTLC2: the seed-corrected z-score is -3.22.
In the case of AAAAGUAUCAGCAGAAGUC against GPR156 it was -0.243.
In the case of UCCAUUAUCCCAAUAGACC against PGM2 it was -0.182; in that of UGAAAUACGGAUGACAUUC against AKR1C3, -1.21; in that of UUAAUAAGACUUCAAGAUG against MYOCD, 0.454.
Then UUAGAGUCAUGCAUGAGGG against MROH7, with -0.225.
With UGUGAGAUCAGGAAUUGAC against TMEM65, the seed-corrected z-score stood at -0.934.
For the sequence UGAGUUUCCAGGCUAUCAC against CCDC122, the seed-corrected z-score is -2.99.
Then UACAGAAUGGUUGUCUUGC against ARF4, with 0.573; and UUCUUCUAAAACAUCCUCG against GLE1, with -0.174; and UUGGGUUCUACAAGCUUCC against SDE2, with -0.135.
Then UUCCUUCCUCGUUCAUUGC against KGFLP1, with -2.1.
In the case of UGACUCAAAACUACCAUCC against CCNA2 it was -0.751.
UUUCAUGCGACGGUUUUGG against HOXC4 had a seed-corrected z-score of -0.731.
In the case of UAGAGAGACAGGGUGCAGG against C1orf162 it was -2.87; in that of UCCGGAGUAAGCUUCAACC against DHX9, -0.429.
In the case of UAUUUGUAGCCCAAGAAGG against YIF1B it was 0.101; in that of UUCAUUUGCUCGAUGGUUG against MAPK1, 1.09.
Then UCUUUAUCAAGUUUACAGG against LANCL3, with -0.0126; and UUUCCGAUGAUGGUAACCA against OR7C2, with 0.217; and AAUAUGUCCAGCCCAGCUG against CLIC1, with -0.000686.
Turning to UCGAUGGUAAGGUAAGAGC against DNMT3B, the seed-corrected z-score is -2.25.
Sequence UUUGCCUAGACUAUGCUUG against PPARGC1B showed a seed-corrected z-score of -1.6.
Consider UCACUGUUUACUUAGCGCU against HIST1H2BJ, for which the seed-corrected z-score is 1.62.
In the case of UUUCUGUCCAGGAAAUCUC against RWDD4 it was -0.311; in that of UGCCCAAAUAGAAUUCUGU against RPL35A, -0.216.
In the case of AUAUGGUCCUUCUUAUUGC against HSD52 it was 0.199.
In the case of UGACUUCACCCAGAAGCAC against SLC25A41 it was -0.697; in that of AUAGCAAUCAUAUUCACGG against LIG4, -0.537; in that of UUCCUUUUGCGUCUGGAUC against ZC2HC1C, -1.55.
As for UAGUUGUCACCAUCCGUGC against DSE, the seed-corrected z-score was -2.48.
Then UCUCGUAGAACAUUGCUGG against VPS53, with -0.933; and UACUUCUAUGUAGAGGUCC against AKIP1, with -0.138; and UGGUUUAUCAGUUUCAAUG against ARCN1, with -4.37.
Take UCAAGAGAAUUCUGUAAUC against C5orf60: the seed-corrected z-score came to -0.0754.
Then UUGUGAACUACUUCUAUCC against AKNA, with 0.00206.

Values taken from PubChem BioAssay AID1159506 (National Center for Advancing Translational Sciences (NCATS), 2015).
